Data published in PubChem BioAssay (NCI).
Where “and” joins values, the source holds several entries; their conditions need not be identical. Equal entries are not always repeated. The panel holds about 83,000 compounds, 20% with a hit somewhere; the sample as a whole holds those more often.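 A percent growth of 40 corresponds to 60% growth inhibition; 0 means no net growth; -100 means all cells died. Active threshold: below 10.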 A number with no mark means an inactive call. Calls of active or inactive are those of the source.

Test system: A498 renal
Assay: NCI-60 one-dose screen, 48 h (100 = growth as untreated, 0 = no growth, -100 = all killed)
Conditions: 10 µM unless noted

| Compound | growth |
| --- | --- |
| N#Cc1ccc(/C=C/C(=O)c2ccccc2)cc1 | 112% and 84.1% |
| COc1ccc(COC=O)cc1 | 105% |
| O=[N+]([O-])c1ccc(N/N=C/C2CCCCCC2)c([N+](=O)[O-])c1 | 62.7% |
| COC(=O)C(Cc1cn(C(C)=O)c2ccccc12)P(=O)(OC)OC (stereo unspecified) | 115% |
| CCOCCC(=O)O | 80.1% |
| Cc1ccc(N)cc1S(=O)(=O)O | 113% |
| Cc1cc(-c2ccc(N=Nc3c(C)nn(-c4ccc(S(=O)(=O)O)cc4)c3O)c(C)c2)ccc1N=Nc1ccc(O)c(C(=O)O)c1 | 120% |
| CC(=O)c1cccc(OC(=O)c2ccccc2)c1 | 107% |
| O=C(O)/C=C/C=C/c1ccccc1 | 73.4% |
| CCOC(=N)c1ccc(C(=N)OCC)cc1 | 90.6% |
| COc1cc([C@@H]2c3cc4c(cc3[C@H](O)[C@H]3COC(=O)[C@@H]23)OCO4)cc(OC)c1OC | -5.77% (active) and -29.6% (active) |
| O=C1C=CC(=O)N1Cc1ccco1 | 110% |
| S=c1ccc2ccccc2[nH]1 | 110% |
| Clc1ccc(/C=C/c2ccc3ccccc3n2)cc1 | 61% and 135% and 114% |
| COc1ccc2oc3c(ccc[n+]3C)c(=O)c2c1 | 95.7% |
| C/C=C/C(=O)OCCCCCCCCCCCC | 103% |

| Compound | growth |
| --- | --- |
| N#Cc1c[nH]n2ccnc12 | 117% |
| CCCCCc1cc[n+](CC(=O)c2ccccc2)cc1 | 87.5% and 85.7% |
| CCOc1ccc(/C=C\C(=O)O)cc1 | 101% |
| CNc1ccc(O)cc1 | 90.9% and 68.1% |
| O=C1c2cccnc2-c2ncccc21 | 103% [100 µM] |
| Cc1c(Cl)cc(Cl)c(N)c1Cl | 91% |
| Cc1cc(NC(=O)NC(=O)c2ccccc2N(C)C)ccc1Oc1ncc(Br)cn1 | 15.2% and 10.6% |
| CC(C)(C)C1=CC(=O)C(C(C)(C)C)=CC1=O | 122% |
| OCc1ccccc1F | 98.5% |
| O=C(O)C1CSCN1 (stereo unspecified) | 113% and 103% |
| O=[N+]([O-])c1cccc(N=Cc2ccccc2)c1 | 110% |
| Cc1cc(O)c(C(C)C)cc1N=O | 94.8% and 95.5% |
| CS(=O)(=O)OCC1NC(=O)C(COS(C)(=O)=O)NC1=O (stereo unspecified) | 104% and 154% |
| CCCC(=O)Oc1ccc2ccccc2c1 | 103% |
| O=C(O)c1cccc(Br)c1 | 99.8% and 83% |
